{"source": "PubChem BioAssay (Tox21)", "note": "Inconclusive results are not listed. A call without a number means that no potency is given here. Activity calls are given as the source filed them. Calls come from the whole dose curve."}
{"target": "Beta-2 adrenergic receptor (Homo sapiens) (UniProt P07550)", "sequence (P07550 whole entry, looked up)": "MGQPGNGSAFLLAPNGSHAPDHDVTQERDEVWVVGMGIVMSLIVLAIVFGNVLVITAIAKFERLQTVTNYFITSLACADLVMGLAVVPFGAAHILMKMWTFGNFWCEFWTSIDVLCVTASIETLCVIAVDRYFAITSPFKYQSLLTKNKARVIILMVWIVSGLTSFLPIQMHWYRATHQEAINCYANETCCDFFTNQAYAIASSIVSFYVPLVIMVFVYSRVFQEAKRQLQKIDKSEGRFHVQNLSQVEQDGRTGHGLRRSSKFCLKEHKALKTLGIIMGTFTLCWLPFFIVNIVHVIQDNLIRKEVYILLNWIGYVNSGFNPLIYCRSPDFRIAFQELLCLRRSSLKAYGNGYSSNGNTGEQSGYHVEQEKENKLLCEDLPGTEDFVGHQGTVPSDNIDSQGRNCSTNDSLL", "assay": "Adrenergic beta2 receptor (ADRB2) small molecule antagonists, cell-based qHTS assay (AID 1963592); note: nearly all actives have a fitted effect of over 50% in size", "details": "CHO-ADRB2 cells, isoproterenol-stimulated cAMP HTRF ratio, 0.5 h; series mostly up to 92.4 µM", "outline": "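Assay format: CHO-ADRB2 cells, 18-20hr seeding at 37C/5% CO2, then compound plus 1nM isoproterenol agonist mix for 0.5hr RT. Homogeneous time-resolved fluorescence cAMP detection after 1hr, expressed as 665/615 nm ratio.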"}
{"compound": "CCC(N)(CO)CO", "Potency": "inactive"}
{"compound": "CCCCOC(=O)CCS", "Potency": "inactive"}
{"compound": "CC(=O)S[C@H](C(=O)N[C@H]1Cc2ccccc2[C@H]2CCC[C@@H](C(=O)O)N2C1=O)C(C)C", "Potency": "inactive"}
{"compound": "CCCCCCCCCOS(=O)(=O)O", "Potency": "inactive"}
{"compound": "COC(=O)c1ccc([N+](=O)[O-])cc1", "Potency": "inactive"}
{"compound": "COC(=O)Cc1cccc2ccccc12", "Potency": "inactive"}
{"compound": "CCCCCCCCCCCC(=O)OC[C@@H](O)[C@H]1OC[C@H](OCCO)[C@H]1OCCO", "Potency": "inactive"}
{"compound": "CCCCCCCC(=O)OCCCCCC", "Potency": "inactive"}
{"compound": "CC(=O)NC(Cc1ccccc1)C(=O)O", "note": "(stereo not given)", "Potency": "inactive"}
{"compound": "Cc1nc2ccccc2s1", "Potency": "inactive"}
{"compound": "CCO[Si](C)(C)OCC", "Potency": "inactive"}
{"compound": "Cc1nc(-c2ccc3c(c2)CCN(CCC2CCC(NC(=O)/C=C/c4ccc(F)cc4)CC2)CC3)no1", "note": "(stereo not given)", "Potency": "inactive"}
{"compound": "O=C(O)CCS", "Potency": "inactive"}
{"compound": "CCN(CC#N)c1cccc(C)c1", "Potency": "inactive"}
{"compound": "CC(C)(C)c1ccc(O)c(C(C)(C)C)c1", "Potency": "inactive"}
{"compound": "CC12CC3CC(C)(C1)CC(N)(C3)C2", "Potency": "inactive"}
{"compound": "O=C(/N=N/C(=O)OCc1ccccc1)OCc1ccccc1", "Potency": "inactive"}
{"compound": "CC(C)C(=O)O", "Potency": "inactive"}
{"compound": "c1ccc2cc3c4ccccc4c4ccccc4c3cc2c1", "Potency": "inactive"}
{"compound": "CO[Si](CCCNCCC[Si](OC)(OC)OC)(OC)OC", "Potency": "inactive"}
{"compound": "CCCCCCCCS(=O)(=O)Cl", "Potency": "inactive"}
{"compound": "Nc1ccc(S(=O)(=O)Nc2ccc(Cl)nn2)cc1", "Potency": "inactive"}
{"compound": "COC(=O)c1ccccc1C(=O)O", "Potency": "inactive"}
{"compound": "CC(=O)SC[C@@H](C)C(=O)N1CCC[C@H]1C(=O)N[C@@H](Cc1ccccc1)C(=O)O", "Potency": "inactive"}
{"compound": "CCCCCCCCCCCCCC", "Potency": "inactive"}
{"compound": "COc1cc(/C=C/C(=O)O[C@H]2CC[C@]34C[C@]35CC[C@]3(C)[C@@H]([C@H](C)CCC=C(C)C)CC[C@@]3(C)[C@@H]5CC[C@H]4C2(C)C)ccc1O", "Potency": "inactive"}
{"compound": "CC/C=C\\CCOC(=O)C(C)C", "Potency": "inactive"}
{"compound": "O=C1CC2CC1C1CCCC21", "note": "(stereo not given)", "Potency": "inactive"}
{"compound": "CC1CNCC(C)O1", "note": "(stereo not given)", "Potency": "inactive"}
{"compound": "Cc1ccc(C2OC[C@@H]3OC(c4ccc(C)cc4)O[C@H]([C@H](O)CO)[C@@H]3O2)cc1", "note": "(stereo not given in full)", "Potency": "inactive"}
{"compound": "CCCCC(O)/C=C(C)/C=C/C=C/C(=O)N1CCCC1=O", "note": "(stereo not given)", "Potency": "inactive"}
{"compound": "CC/C=C\\CCO", "Potency": "inactive"}
{"compound": "CC12CCC(C1)C(C)(C)C2O", "note": "(stereo not given)", "Potency": "inactive"}
{"compound": "O=C(C(=O)c1ccccc1)c1ccccc1", "Potency": "inactive"}
{"compound": "CCOC(=O)c1cc(=O)c2c(OCC(COc3cccc4oc(C(=O)OCC)cc(=O)c34)OC(=O)[C@@H](N)CCCCN)cccc2o1", "Potency": "inactive"}
{"compound": "COc1ccc(C)cc1", "Potency": "inactive"}
{"compound": "O=S(=O)(O)CCN1CCN(CCO)CC1", "Potency": "inactive"}
{"target": "Beta-2 adrenergic receptor (Homo sapiens) (UniProt P07550)", "assay": "Adrenergic beta2 receptor (ADRB2) small molecule agonists, cell-based qHTS assay (AID 1963593);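 note: CHO cells stably overexpressing human ADRB2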", "details": "CHO-ADRB2 cells, cAMP HTRF, 30 min; series mostly up to 92.4 µM", "outline": "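CHO cells stably over-expressing ADRB2 were plated overnight at 37C, then dosed with compounds plus a stimulation mix containing 100uM IBMX and 25uM Ro-20-1724 for 0.5hr at room temperature. cAMP was measured by HTRF competition, 1hr.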"}
{"compound": "CCC(N)(CO)CO", "Potency": "inactive"}
{"compound": "CCCCOC(=O)CCS", "Potency": "inactive"}
{"compound": "CC(=O)S[C@H](C(=O)N[C@H]1Cc2ccccc2[C@H]2CCC[C@@H](C(=O)O)N2C1=O)C(C)C", "Potency": "inactive"}
{"compound": "CCCCCCCCCOS(=O)(=O)O", "Potency": "inactive"}
{"compound": "COC(=O)c1ccc([N+](=O)[O-])cc1", "Potency": "inactive"}
{"compound": "COC(=O)Cc1cccc2ccccc12", "Potency": "inactive"}
{"compound": "CCCCCCCCCCCC(=O)OC[C@@H](O)[C@H]1OC[C@H](OCCO)[C@H]1OCCO", "Potency": "inactive"}
{"compound": "CCCCCCCC(=O)OCCCCCC", "Potency": "inactive"}
{"compound": "Cc1nc2ccccc2s1", "Potency": "inactive"}
{"compound": "CCO[Si](C)(C)OCC", "Potency": "inactive"}
{"compound": "Cc1nc(-c2ccc3c(c2)CCN(CCC2CCC(NC(=O)/C=C/c4ccc(F)cc4)CC2)CC3)no1", "note": "(stereo not given)", "Potency": "inactive"}
{"compound": "O=C(O)CCS", "Potency": "inactive"}
{"compound": "CCN(CC#N)c1cccc(C)c1", "Potency": "inactive"}
{"compound": "CC12CC3CC(C)(C1)CC(N)(C3)C2", "Potency": "inactive"}
{"compound": "O=C(/N=N/C(=O)OCc1ccccc1)OCc1ccccc1", "Potency": "inactive"}
{"compound": "CC(C)C(=O)O", "Potency": "inactive"}
{"compound": "c1ccc2cc3c4ccccc4c4ccccc4c3cc2c1", "Potency": "inactive"}
{"compound": "CO[Si](CCCNCCC[Si](OC)(OC)OC)(OC)OC", "Potency": "inactive"}
{"compound": "CCCCCCCCS(=O)(=O)Cl", "Potency": "inactive"}
{"compound": "Nc1ccc(S(=O)(=O)Nc2ccc(Cl)nn2)cc1", "Potency": "inactive"}
{"compound": "CCCCCCCCCCCCCC", "Potency": "inactive"}
{"compound": "CC/C=C\\CCOC(=O)C(C)C", "Potency": "inactive"}
{"compound": "O=C1CC2CC1C1CCCC21", "note": "(stereo not given)", "Potency": "inactive"}
{"compound": "CC1CNCC(C)O1", "note": "(stereo not given)", "Potency": "inactive"}
{"compound": "Cc1ccc(C2OC[C@@H]3OC(c4ccc(C)cc4)O[C@H]([C@H](O)CO)[C@@H]3O2)cc1", "note": "(stereo not given in full)", "Potency": "inactive"}
{"compound": "CCCCC(O)/C=C(C)/C=C/C=C/C(=O)N1CCCC1=O", "note": "(stereo not given)", "Potency": "inactive"}
{"compound": "CC/C=C\\CCO", "Potency": "inactive"}
{"compound": "O=C(O)c1cc(=O)[nH]c(=O)[nH]1", "Potency": "inactive"}
{"compound": "CC12CCC(C1)C(C)(C)C2O", "note": "(stereo not given)", "Potency": "inactive"}
{"compound": "O=C(C(=O)c1ccccc1)c1ccccc1", "Potency": "inactive"}
{"compound": "CCOC(=O)c1cc(=O)c2c(OCC(COc3cccc4oc(C(=O)OCC)cc(=O)c34)OC(=O)[C@@H](N)CCCCN)cccc2o1", "Potency": "inactive"}
{"compound": "COc1ccc(C)cc1", "Potency": "inactive"}
{"compound": "O=S(=O)(O)CCN1CCN(CCO)CC1", "Potency": "inactive"}
{"target": "D(2) dopamine receptor (Homo sapiens) (UniProt P14416)", "sequence (P14416 whole entry, looked up)": "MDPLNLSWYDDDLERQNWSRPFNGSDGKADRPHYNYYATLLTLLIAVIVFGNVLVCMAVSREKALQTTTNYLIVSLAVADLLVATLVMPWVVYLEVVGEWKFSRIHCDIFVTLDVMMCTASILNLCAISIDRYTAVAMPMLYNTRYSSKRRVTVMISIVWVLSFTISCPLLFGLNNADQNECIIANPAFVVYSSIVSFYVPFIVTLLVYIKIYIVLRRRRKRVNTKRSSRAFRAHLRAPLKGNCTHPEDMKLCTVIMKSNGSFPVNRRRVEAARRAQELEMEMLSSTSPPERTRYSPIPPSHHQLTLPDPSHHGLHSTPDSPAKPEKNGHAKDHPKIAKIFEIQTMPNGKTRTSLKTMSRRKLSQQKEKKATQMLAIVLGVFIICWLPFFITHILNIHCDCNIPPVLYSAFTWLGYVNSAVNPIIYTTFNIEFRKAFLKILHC", "assay": "Dopamine D2 receptor (DRD2) small molecule agonists, cell-based qHTS assay (AID 1963594); note: nearly all actives have a fitted effect of over 35% in size", "details": "HEK293-DRD2 cAMP HTRF, agonist mode, 30 min; series mostly up to 92.4 µM", "outline": "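HEK293 cells stably expressing human DRD2, pre-treated with PDE inhibitor Ro20-1724 (0.1 mM final) and compound 10 min at room temperature, then stimulated with NKH477 (200nM […]) for 30 min. cAMP read by HTRF (665/620 nm).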"}
{"compound": "CCC(N)(CO)CO", "Potency": "inactive"}
{"compound": "CCCCOC(=O)CCS", "Potency": "inactive"}
{"compound": "CC(=O)S[C@H](C(=O)N[C@H]1Cc2ccccc2[C@H]2CCC[C@@H](C(=O)O)N2C1=O)C(C)C", "Potency": "inactive"}
{"compound": "CCCCCCCCCOS(=O)(=O)O", "Potency": "inactive"}
{"compound": "COC(=O)c1ccc([N+](=O)[O-])cc1", "Potency": "inactive"}
{"compound": "COC(=O)Cc1cccc2ccccc12", "Potency": "inactive"}
{"compound": "CCCCCCCCCCCC(=O)OC[C@@H](O)[C@H]1OC[C@H](OCCO)[C@H]1OCCO", "Potency": "inactive"}
{"compound": "CCCCCCCC(=O)OCCCCCC", "Potency": "inactive"}
{"compound": "CC(=O)NC(Cc1ccccc1)C(=O)O", "note": "(stereo not given)", "Potency": "inactive"}
{"compound": "Cc1nc2ccccc2s1", "Potency": "inactive"}
{"compound": "CCO[Si](C)(C)OCC", "Potency": "inactive"}
{"compound": "Cc1nc(-c2ccc3c(c2)CCN(CCC2CCC(NC(=O)/C=C/c4ccc(F)cc4)CC2)CC3)no1", "note": "(stereo not given)", "Potency": "inactive"}
{"compound": "O=C(O)CCS", "Potency": "inactive"}
{"compound": "CCN(CC#N)c1cccc(C)c1", "Potency": "inactive"}
{"compound": "CC(C)(C)c1ccc(O)c(C(C)(C)C)c1", "Potency": "inactive"}
{"compound": "O=C(/N=N/C(=O)OCc1ccccc1)OCc1ccccc1", "Potency": "inactive"}
{"compound": "CC(C)C(=O)O", "Potency": "inactive"}
{"compound": "c1ccc2cc3c4ccccc4c4ccccc4c3cc2c1", "Potency": "inactive"}
{"compound": "CO[Si](CCCNCCC[Si](OC)(OC)OC)(OC)OC", "Potency": "inactive"}
{"compound": "CCCCCCCCS(=O)(=O)Cl", "Potency": "inactive"}
{"compound": "C=Cc1ccccn1", "Potency": "inactive"}
{"compound": "Nc1ccc(S(=O)(=O)Nc2ccc(Cl)nn2)cc1", "Potency": "inactive"}
{"compound": "COC(=O)c1ccccc1C(=O)O", "Potency": "inactive"}
{"compound": "CC(=O)SC[C@@H](C)C(=O)N1CCC[C@H]1C(=O)N[C@@H](Cc1ccccc1)C(=O)O", "Potency": "inactive"}
{"compound": "COc1cc(/C=C/C(=O)O[C@H]2CC[C@]34C[C@]35CC[C@]3(C)[C@@H]([C@H](C)CCC=C(C)C)CC[C@@]3(C)[C@@H]5CC[C@H]4C2(C)C)ccc1O", "Potency": "inactive"}
{"compound": "CC/C=C\\CCOC(=O)C(C)C", "Potency": "inactive"}
{"compound": "O=C1CC2CC1C1CCCC21", "note": "(stereo not given)", "Potency": "inactive"}
{"compound": "CC1CNCC(C)O1", "note": "(stereo not given)", "Potency": "inactive"}
{"compound": "Cc1ccc(C2OC[C@@H]3OC(c4ccc(C)cc4)O[C@H]([C@H](O)CO)[C@@H]3O2)cc1", "note": "(stereo not given in full)", "Potency": "inactive"}
{"compound": "CCCCC(O)/C=C(C)/C=C/C=C/C(=O)N1CCCC1=O", "note": "(stereo not given)", "Potency": "inactive"}
{"compound": "O=C(O)c1cc(=O)[nH]c(=O)[nH]1", "Potency": "inactive"}
{"compound": "CC12CCC(C1)C(C)(C)C2O", "note": "(stereo not given)", "Potency": "inactive"}
{"compound": "O=C(C(=O)c1ccccc1)c1ccccc1", "Potency": "inactive"}
{"compound": "COc1ccc(C)cc1", "Potency": "inactive"}
{"compound": "O=S(=O)(O)CCN1CCN(CCO)CC1", "Potency": "inactive"}
